Data as given in paper PMC5540273 (PLoS ONE, 2017).

Key:
[1] = system: NEK1
[2] = system: NEK2
[3] = system: NEK3
[4] = system: NEK4
[5] = system: NEK5
[6] = system: T1, PIP5K2C
T1 construct: gene PIP4K2C

[7] = system: PAK3
[8] = system: PAK6
[9] = system: T2, PFTK1
T2 construct: gene CDK14

[10] = system: PIK3C2B
[11] = system: PIK3CA
[12] = system: PIK3CG
[13] = system: PIP5K1C
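Further: kd values determined as follow-up on hits from a single-replicate KINOMEscan panel screen.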

CCn1c(-c2ccccn2)nc2cnccc21 [SB-736398] gave a Kd [1] of over 10 µM.

For CCCc1ccc(S(=O)(=O)NC2CCN(c3ccnc(Nc4ccc(F)cc4)n3)C2)cc1 (stereo not drawn) [GSK1379715], the Kd [1] was over 10 µM.

For CSc1nn2c(=O)cc(N3CCOCC3)nc2n1Cc1cccc(C(F)(F)F)c1C [GSK2363608], the Kd [2] was over 10 µM.

O=C(O)COc1ncnc2cc(-c3ccc4[nH]ncc4c3)sc12 was tested, and the Kd [3] was 0.21 µM.

Cn1ccc2ncnc(Oc3ccc(Nc4nc5ccccc5[nH]4)cc3)c21 was tested, and the Kd [4] was over 10 µM.

With COc1cc(Nc2nccc(N3CCC(NC(=O)Nc4cc(C)ccc4C)C3)n2)cc(OC)c1OC (stereo not drawn) [GSK1379762] the Kd [5] was 2.3 µM.

Compound COc1ccc(CNC(=O)NC2CCN(c3ccnc(Nc4cc(OC)c(OC)c(OC)c4)n3)C2)cc1 (stereo not drawn) [GSK1379748] has a Kd [5] of 0.73 µM and a Kd [6] of 0.6 µM.

O=C1NC(=O)C(N2CCc3ccccc32)=C1c1ccccc1Cl [SB-373598] was tested, and the Kd [7] was over 10 µM.

Compound Nc1ncnc2[nH]c(-c3ccccc3)nc12 [AH5015] has a Kd [7] of over 10 µM.

Work on CS(=O)(=O)c1ccc(-c2nc3n(c2-c2ccncc2)CCC3)cc1 [SKF-105942] yielded a Kd [8] of over 10 µM.

With COc1cc2nccc(Nc3ccc(NC(=O)c4ccc(C)cc4)c(O)c3)c2cc1OC.Cl [GW440132] the Kd [9] was over 10 µM, the Kd [10] was over 10 µM and the Kd [11] was over 10 µM. It also gave a Kd [12] of over 10 µM.

With CS(=O)(=O)c1ccc(-c2c(-c3ncn[nH]3)sc(N3CCOCC3)c2C#N)cc1 the Kd [11] was 0.021 µM.

COc1cc2ncn(-c3cc(OCC4CCCO4)c(C(N)=O)s3)c2cc1OC (stereo not drawn) [GSK204607] gave a Kd [13] of 7.7 µM.

COc1ccc(Nc2nccc(-c3cccc(NC(=O)c4cc5cc(F)ccc5[nH]4)c3)n2)cc1 [GSK1229782] gave a Kd [6] of 1.4 µM.
